The record followed here is PubChem BioAssay (NCI).

Compounds without any hit were thinned out: in the full panel of roughly 79,000, 15% have a hit. A number with no mark means an inactive call. The source made the active and inactive calls. No stated cut-off is given here; in the data, active means growth inhibition above about 70%; inactive means the rest.

The nature of assay [1]: NCI Yeast Anticancer Drug Screen. Data for the rad50 strain (AID 155).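 Further: 0% = growth of vehicle-only cultures of the same strain.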 The settings on record: S. cerevisiae rad50 strain growth inhibition; at 50.0 µM; hits give high values. The essentials: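 Inhibition values express reduced yeast growth in compound-treated cultures relative to vehicle-treated controls.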
Assay [2] can be described thus: NCI Yeast Anticancer Drug Screen. Data for the mec2-1 strain (AID 157). The settings on record: S. cerevisiae mec2-1 strain, at 50.0 µM, hits give high values. The method in brief:
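Using mec2-1 yeast: add compound, measure growth, express inhibition versus vehicle-treated cultures.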

Assay [3] can be described thus: NCI Yeast Anticancer Drug Screen. Data for the sgs1 mgt1 strain (AID 161).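 Further: 0% = growth of cultures given vehicle only.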 The settings on record: S. cerevisiae sgs1 mgt1 strain, at 50.0 µM, hits give high values. The method in brief: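 Percent growth inhibition was derived by comparing compound-exposed mutant yeast with vehicle-exposed cultures. The strain carries alterations in DNA damage repair.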
Assay [4] can be described thus: NCI Yeast Anticancer Drug Screen. Data for the cln2 rad14 strain (AID 165).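 Further: 0% = growth equal to vehicle treated cultures.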 The settings on record: S. cerevisiae cln2 rad14 strain, at 50.0 µM, hits give high values. The method in brief:
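Yeast strain cln2 rad14, bearing defects in cell cycle control and DNA repair, serves as the test system; values reflect growth inhibition compared with vehicle.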

Assay [5] can be described thus: NCI Yeast Anticancer Drug Screen. Data for the bub3 strain (AID 167). The settings on record: S. cerevisiae bub3 mutant strain, at 50.0 µM, hits give high values. The essentials:
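Steps: expose the mutant yeast strain to compound; grow alongside vehicle-treated cultures; measure growth; express inhibition against the vehicle cultures.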

Assay [6] is described as follows: NCI Yeast Anticancer Drug Screen. Data for the mlh1 rad18 strain (AID 175). The settings on record: S. cerevisiae mlh1 rad18 strain growth inhibition; at 50.0 µM; hits give high values. The method in brief:
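Steps: expose repair-defective yeast to compound; measure growth; express inhibition against vehicle-treated controls.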

Turning to `CN(C)c1nc2ccc(Cl)cc2c(=O)[nH]1`, the growth inhibition is 6.25% in assay [1]; 4.55% in assay [2]; -14% in assay [3]; 3.55% in assay [4]; -17.9% in assay [5]; 3.9% in assay [6].
On to `COC(=O)n1c(=O)oc2ccc(Br)cc21`, for which the growth inhibition in assay [1] is 99% (active); in assay [2], 99.1% (active); in assay [3], 99.4% (active); in assay [4], 99.4% (active); in assay [5], 99.5% (active); in assay [6], 99.2% (active).
Consider `C=C(C)C#CCN(CCO)C(C)C`, for which the growth inhibition in assay [1] is -7.45%; in assay [2] it was -30.3%; in assay [3] it was -12.9%; in assay [4] it was 9.2%; in assay [5], -19.4%; in assay [6], 4.75%.
On to `CC(C)(C)OC(=O)NC(CC(N)=O)C(=O)O` (stereo unspecified), for which the growth inhibition in assay [1] is 23.1%; in assay [2], -6%; in assay [3], 8.9%; in assay [4] it was -33.5%; in assay [5], -6.45%; in assay [6], 10.7%.
On to `CCCC(=O)Oc1cc(C)ccc1C(C)(C)C`, for which the growth inhibition in assay [1] is -17.9%; in assay [2] it was -22.6%; in assay [3], -12.3%; in assay [4], -33.6%; in assay [5], -35.6%; in assay [6], -42%.
On to `CC(=O)OCc1cn(S(=O)(=O)c2ccc(C)cc2)cn1`, for which the growth inhibition was 17.9% in assay [1]; -2.45% in assay [2]; 19.1% in assay [3]; -2.65% in assay [4]; 11.6% in assay [5]; -51.9% in assay [6].
As to `O=S(=O)(c1cnccc1N1CCN(CCO)CC1)N1CCCC1`, the growth inhibition is 6.4% in assay [1]; -11.2% in assay [2]; 8.5% in assay [3]; -7.6% in assay [4]; 3.05% in assay [5]; -1.5% in assay [6].
As for `CCCCCCCC[C@]1(O)C[C@H]2[C@@H]3CCc4cc(OC)ccc4[C@H]3CC[C@]2(C)[C@H]1O`, the growth inhibition in assay [1] is -3.45%; in assay [2] it was -10.7%; in assay [3] it was -1.15%; in assay [4] it was 7.1%; in assay [5], -11.2%; in assay [6], 0.5%.
Take `CC1=NCCN1CCN`: the growth inhibition in assay [1] was 20.6%; in assay [2] it was -17.2%; in assay [3], 23.8%; in assay [4], 12.9%; in assay [5], 13.6%; in assay [6], 23.6%.
Regarding `O=C(O)COc1ccccc1P(=O)(c1ccccc1)c1ccccc1`, the growth inhibition in assay [1] is 23.1%; in assay [2] it was 17.4%; in assay [3] it was 9.7%; in assay [4] it was 35.8%; in assay [5], 22.4%; in assay [6] it was 23%.
Take `Nc1nc(Br)nc2ncn(C3CC(O)C(CO)O3)c12` (stereo unspecified): the growth inhibition is 20.1% in assay [1]; 3.8% in assay [2]; 18.3% in assay [3]; -2.25% in assay [4]; -0.85% in assay [5]; -4.9% in assay [6].
Regarding `Cc1cc(S(=O)(=O)Nc2nnc3c(Cl)cc(C(F)(F)F)cn23)c(S)cc1Cl`, the growth inhibition in assay [1] was -30.2%; in assay [2], -35.2%; in assay [3] it was -33.4%; in assay [4], -14.3%; in assay [5], 13.9%; in assay [6] it was -20%.
For the compound `Cc1ccc(C(C)C)cc1NC(=O)/C=C/c1ccccc1`, the growth inhibition is 10.2% in assay [1]; 36% in assay [2]; 36.6% in assay [3]; -15.2% in assay [4]; 23.9% in assay [5]; 55% in assay [6].
With `C/C(=N\NC(=O)C[N+](C)(C)C)c1sc(-c2cccnc2)nc1C`, the growth inhibition was 5.4% in assay [1]; -26.1% in assay [2]; 6.5% in assay [3]; 20.9% in assay [4]; -4.4% in assay [5]; -4.05% in assay [6].
Turning to `N#C/C(C(N)=O)=C1\CCCc2sccc21`, the growth inhibition in assay [1] was -13.3%; in assay [2] it was 5.9%; in assay [3], -6.3%; in assay [4], -30.1%; in assay [5] it was -4.75%; in assay [6] it was 3.4%.
For `CCN(CC)CN1C(=O)C(=O)c2ccccc21`, the growth inhibition in assay [1] is 6.8%; in assay [2] it was -25.4%; in assay [3], 2.6%; in assay [4], 24.4%; in assay [5] it was 12.8%; in assay [6] it was 10.3%.
Take `COC1(CCO)CC=CCC1(CCO)OC` (stereo unspecified): the growth inhibition in assay [1] was -2.45%; in assay [2], -20.4%; in assay [3], -19.3%; in assay [4], 13.3%; in assay [5], -19.4%; in assay [6], -7.9%.
For `CC(C)(CC1(C)NC(=O)NC1=O)OCc1ccccc1` (stereo unspecified), the growth inhibition in assay [1] is -0.5%; in assay [2], -30.1%; in assay [3], -14.8%; in assay [4], -24.2%; in assay [5], -45.8%; in assay [6] it was 1.95%.
Take `NCCNCC(O)CO` (stereo unspecified): the growth inhibition in assay [1] is -2.4%; in assay [2] it was -18.6%; in assay [3], -21.4%; in assay [4], -9.5%; in assay [5], 3.9%; in assay [6], 6.15%.
For the compound `Cc1cccc2c1C1c3ccccc3C(=O)CC1CC2=O` (stereo unspecified), the growth inhibition was 14.9% in assay [1]; 30% in assay [2]; 22.9% in assay [3]; 25.7% in assay [4]; 11% in assay [5]; 35.2% in assay [6].
On to `O=C1NC(=S)N/C1=C/c1ccc2c(c1)CCC2`, for which the growth inhibition in assay [1] is 13.9%; in assay [2], -20.2%; in assay [3] it was 20.6%; in assay [4], 12.4%; in assay [5], 31.8%; in assay [6], 12.7%.
